LGR2 antag = blocks bursicon-induced cAMP signaling via Drosophila LGR2; HEK293 LGR2, CRE-luciferase, bursicon-stimulated, 4 h; inhibition, % at 9.99 µM; 0.35% of 380,000 active; AID 720647;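 active means drop in luminescence signal, shown as inhibition above about 50% in the replicate tests, limit read from the data, passing the limit was not always enough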;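 further: agonist challenge used bursicon conditioned medium at about half maximal strength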
PAX8 inh HTS = inhibitors of PAX8 transcriptional activity in RMG-I cells | inhibition, % at 12.6 µM | 1.2% of 360,000 active | RMG-I TPO-luciferase reporter, SteadyGlo, 24 h;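 active means mean replicate inhibition at least 60% with every replicate also reaching 60%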;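 further: luciferase light reporting Pax8 driven TPO promoter activity; plate controls were median of neutral control wells for no effect and mitoxantrone controls for full effect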
Shn3 inh set2 = reduces Shn3 3'UTR luciferase signal in osteoblasts | Clone20 osteoblast Shn3 3'UTR firefly luciferase, 24 h | 0.52% of 360,000 active | inhibition, % at 12.5 µM | AID 588674;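 active means mean inhibition of at least 75% with every replicate also reaching 75%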;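 further: 0% = median of neutral control wells and 100% = pilot-screen positive control compound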
CF NFkB inh = blocks PAF-induced NF-kB reporter in cystic fibrosis cells | inhibition, % at 5 µM | KKLEB NF-kB-GFP reporter, GFP fluorescence overnight | 0.86% of 360,000 active | AID 588850;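 active means at least 50% inhibition at 5 µM, scaled per plate between neutral and stimulator controls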;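 further: PAF is a Pseudomonas aeruginosa culture filtrate used as stimulus; plate controls were PAF-stimulated DMSO wells for no effect and unstimulated DMSO wells for full effect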
KKLEB cytotox = counter-screen for CF NF-kB inhibitors: cytotoxicity. KKLEB CF airway cells viability, ATPlite luminescence, overnight; hits give low values; cells stimulated with P. aeruginosa culture filtrate. activity change (cytotoxicity), % at 5 µM. 0.36% of 360,000 active. AID 602141;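 active means corrected activity change at or below -50% at 5 µM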
EWS-Fli inh = inhibitors of EWS/Fli oncoprotein transcriptional activity | A673 NR0B1-luciferase reporter, viability-normalised | inhibition, % at 12.6 µM | 0.67% of 350,000 active | AID 651661;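 active means mean inhibition of at least 50% after viability correction, with every replicate also passing that limit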;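 further: firefly luciferase signal divided by Alamar Blue viability fluorescence both relative to DMSO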
* = called active by the depositor; u = inconclusive; x = not tested or not shown. Most compounds without a hit are left out; they make up all but 2% or so of the library.

SMILES	LGR2 antag	PAX8 inh HTS	Shn3 inh set2	CF NFkB inh	KKLEB cytotox	EWS-Fli inh
CCOC(=O)c1sc(NC(=O)CCCCCN2C(=O)c3cccc4cccc(c34)C2=O)nc1C	-2	x	18	39	-53*	x
COc1cc(OC)cc(C(=O)NC(=S)Nc2cc3oc4ccccc4c3cc2OC)c1	36	-14	9	55*	-52*	14
C[C@H]1CN([C@@H](C)CO)C(=O)c2cc(-c3ccc(C#N)cc3)cnc2O[C@H]1CN(C)C(=O)Nc1ccc(C(F)(F)F)cc1	-3	26	x	x	x	-7
Cc1cc(C(=O)Nc2ccc3c(c2)C(=O)N(C)[C@@H]2CC[C@H](CC(=O)NCc4ccc(-c5ccccc5)cc4)O[C@H]2CO3)no1	x	80*	x	x	x	57*
O=[N+]([O-])c1ccc(S(=O)(=O)c2cccc(C(F)(F)F)c2)nc1	x	x	x	89*	-39	x
CS(=O)(=O)Nc1ccc2c(c1)[C@@H]1C[C@H](CC(=O)NCc3ccc(Oc4ccccc4)cc3)O[C@H](CO)[C@@H]1O2	-3	12	x	x	x	6
COc1ccccc1N/C=C/c1onc(C)c1[N+](=O)[O-]	73*	-4	6	-40	14	x
COc1ccc2c(c1)c(/C=N/Nc1nc3ccccc3[nH]1)c(C)n2C	59*	57	x	-44	13	20
COc1ccc(C(=O)/C(C#N)=N/Nc2ccccc2[N+](=O)[O-])cc1	x	27	6	36	-21	45
CC1(C(=O)NCc2ccco2)Cc2c(-c3ccccc3)ccnc2O1 (stereo unspecified)	2	10	-11	14	-17	59*
COc1cc2c(c(OC)c1OC)-c1ccc(OC)c(=O)cc1[C@@H](N(C)CC#CCO)CC2	2	77*	-6	16	-15	54*
COc1cc(C(=O)NC2CCCc3c2cnn3-c2ccccc2F)cc(OC)c1OC (stereo unspecified)	2	29	89*	-10	-1	x
C[C@@H]1CCCCO[C@@H](CN(C)C(=O)NC2CCCCC2)[C@@H](C)CN([C@H](C)CO)C(=O)c2cc(NC(=O)Nc3ccc(C(F)(F)F)cc3)ccc2O1	5	17	x	x	x	-2
C[C@H](CO)N1C[C@H](C)[C@@H](CN(C)C(=O)Nc2ccc3c(c2)OCO3)OCCCC[C@H](C)Oc2ccc(NS(=O)(=O)c3cccs3)cc2C1=O	0	3	x	x	x	-7
O=S(=O)(N[C@@H]1CC[C@@H](CCn2cc(-c3cccc(F)c3)nn2)O[C@H]1CO)c1ccc(F)cc1	5	x	x	x	x	7
Cc1ccc(C(=O)NCCCNC(=O)c2ccccn2)cc1	0	10	7	-1	-2	3
C[C@H]1CN([C@@H](C)CO)C(=O)c2cccc(NC(=O)c3ccncc3)c2O[C@@H]1CN(C)S(=O)(=O)c1ccc(Cl)cc1	x	3	x	x	x	7
O=[N+]([O-])c1c(Nc2ccccc2O)cc(Cl)c2nonc12	38	91*	97*	80*	-6	66*
COc1ccc(C(=O)Nc2ccc3ccccc3c2)cc1	74*	-6	24	-5	-26	61*
Cc1ccc(C(=O)O/N=C(\N)c2ccccn2)c(C)c1	101*	x	96*	30	-46	77*
C[C@H](CO)N1C[C@H](C)[C@@H](CN(C)C(=O)CC2CC2)Oc2ncc(C#CCC3CCCC3)cc2C1=O	-6	-1	x	x	x	9
COC(=O)C1=CN(c2ccc3c(c2)OCO3)C(N)=C(C#N)C1c1cccc(F)c1 (stereo unspecified)	-28	-5	x	x	x	56*
CCc1nc(N2CCN(C(=O)c3ccccc3)CC2)c2c3c(sc2n1)CCCC3	29	11	-53	21	-9	8
C[C@@H]1CN([C@H](C)CO)S(=O)(=O)c2ccc(-c3cccc(C#N)c3)cc2O[C@@H]1CN(C)CC1CC1	-10	17	x	x	x	-8
COc1ccc(NC2=NC(=S)N(c3ccccc3C)C23CCCCC3)cc1	x	1	-16	-34	7	x
SMILES	LGR2 antag	PAX8 inh HTS	Shn3 inh set2	CF NFkB inh	KKLEB cytotox	EWS-Fli inh
CN(C)CCCNC(=O)C[C@@H]1CC[C@H](NC(=O)c2ccccc2F)[C@@H](CO)O1	3	-2	x	x	x	-2
CN(C)C(=O)C[C@@H]1CC[C@@H]2[C@H](COC[C@@H](O)CN2Cc2ccc(C(F)(F)F)cc2)O1	5	7	x	x	x	11
O=Cc1nccc2ccccc12	1	22	-3	28	12	19
COc1ccccc1NC(=O)N1CCN(c2ccnc3cc(Cl)ccc23)CC1	-3	0	15	6	-1	-14
C[C@H]1CN([C@@H](C)CO)C(=O)c2cc(C#CCC3CCCC3)cnc2O[C@@H]1CN(C)S(=O)(=O)c1cccs1	18	67*	x	x	x	6
C[C@@H]1CCCCO[C@H](CN(C)Cc2ccc(C(F)(F)F)cc2)[C@@H](C)CN([C@@H](C)CO)C(=O)c2cc(NC(=O)Nc3ccc(F)cc3)ccc2O1	-42	92*	x	x	x	21
CCCS(=O)(=O)c1nnnn1-c1cccc(OC)c1	x	x	99*	90*	-25	x
NCC[C@H]1CC[C@H](NC(=O)Nc2ccc(F)cc2)[C@H](CO)O1	2	1	x	x	x	0
CCCCn1c2ccccc2c2nnc(SCC(=O)NC3=NN=C(c4ccccc4)CS3)nc21	-10	77*	x	x	x	18
CCN(CC)S(=O)(=O)c1ccc(N/N=C(\C)c2ccc(OC)cc2O)nc1	3	46	91*	-5	0	-8
COc1ccc(-c2cc(-c3ccc(OC)cc3)c(C#N)c(SC)n2)cc1	x	x	-26	50*	-26	x
COc1ccc(S(=O)(=O)Nc2ccc3c(c2)CC(=O)N([C@H](C)CO)C[C@H](C)[C@@H](CN(C)Cc2ccc(-c4ccccc4)cc2)O3)cc1	15	76*	x	x	x	-3
COc1ccc(O)c(C(c2c(C)[nH][nH]c2=O)c2c(C)[nH][nH]c2=O)c1	14	97*	23	-20	10	10
COc1ccc(C[C@H]2CN3C(=NC[C@@H]3Cc3ccccc3)N2CCNC(=O)CCC2CCCCC2)cc1	82*	45	84	21	2	u
Oc1[nH]c2ccc(Br)cc2c1N=NC(=S)Nc1ccc(F)cc1	1	70*	20	-3	14	44
C[C@@H]1CN([C@@H](C)CO)C(=O)c2ccccc2-c2ccccc2CO[C@@H]1CN(C)Cc1ccc2c(c1)OCCN2C	8	90*	x	x	x	14
CCc1nnc(NC(=O)CCS(=O)(=O)c2ccc(C)cc2)s1	-6	64*	-7	16	1	-36
Cc1ccccc1NC(=O)CSc1nc2ncc(Cl)cc2[nH]1	0	2	-6	18	-7	-2
C/C=C/c1ccc2c(c1)O[C@@H](CN(C)C(=O)C1CCC1)[C@H](C)CN([C@@H](C)CO)S2(=O)=O	3	x	x	x	x	4
COc1ccccc1S(=O)(=O)N1CC[C@H]2[C@H](CO)Nc3ccc(-c4ccc(F)cc4)cc3[C@H]21	2	72*	x	x	x	0
